This is an account of results in the supplement of paper PMC9262897, “Low-cost anti-mycobacterial drug discovery using engineered E. coli” (Nature Communications, 2022).

Test in all cases: growth (OD600 after 10 h); higher = more growth (less inhibition)
In assay [1] the test system is E. coli TESEC Alr+ wild-type control. The conditions noted are these: compound 0.1 mM; raw OD600 reference: median of DMSO wells 0.241, cell-free background 0.041. As to the method: (§1)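 TESEC Mtb Alr E. coli, or the Alr+ wild-type control, in 384-well plates with Prestwick library compounds at 0.1 mM and 1% DMSO, across arabinose induction levels of 1E3 to 1E7 nM. Growth is read as OD600 after 10 h at 37 °C in triplicate biological replicates.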

The test system of assay [2] is E. coli TESEC Mtb Alr. As to conditions: compound 0.1 mM. As to the method: as §1
The test system of the next assay is E. coli TESEC Mtb Asd. As to conditions: compound 0.1 mM. As to the method:
(§2)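 TESEC E. coli strains in which the native enzyme is deleted and replaced by arabinose-inducible Mtb Asd, DapB, CysH or TrpD, each grown in its selective medium. Strains were screened against the Prestwick library at 0.1 mM and 1% DMSO in 384-well format at low and high arabinose induction. Growth is read as OD600 after 10 h in triplicate.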

A further assay deals with E. coli TESEC Mtb DapB. The conditions noted are these: compound 0.1 mM. The procedure: as §2
The test system of assay [3] is E. coli TESEC Alr+ wild-type control. The conditions noted are these: compound 0.1 mM; raw OD600 reference: median of DMSO wells 0.49, cell-free background 0.052. As to the method: (§3)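 TESEC Mtb Alr E. coli (ΔaraC ΔtolC ΔentC Δalr ΔdadX, arabinose-inducible Mtb Alr) or the Alr+ wild-type control strain, grown in defined M9-fructose medium without D-alanine in 96-well plates with Prestwick library compounds at 0.1 mM and 1% DMSO. Low Alr induction is 0.1 µM arabinose and high induction is 10 mM arabinose.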

Assay [4] relates to E. coli TESEC Mtb Alr. As to conditions: compound 0.1 mM. As to the method:
as §3
The source holds these as a separate data set.

Where [5] appears, read: arabinose 1000 nM, raw OD600 reference: median of DMSO wells 0.294, cell-free background 0.041.
[6] abbreviates: arabinose 10000 nM, raw OD600 reference: median of DMSO wells 0.264, cell-free background 0.041.
The mark [7] stands for this setting: arabinose 100000 nM, raw OD600 reference: median of DMSO wells 0.201, cell-free background 0.041.
[8] abbreviates: arabinose 1000000 nM, raw OD600 reference: median of DMSO wells 0.193, cell-free background 0.041.
Where [9] appears, read: arabinose 10000000 nM, raw OD600 reference: median of DMSO wells 0.146, cell-free background 0.041.
[10] abbreviates: arabinose induction (level): High, raw OD600 reference: median of DMSO wells 0.331, cell-free background 0.041.
Setting [11] is: arabinose induction (level): Low, raw OD600 reference: median of DMSO wells 0.417, cell-free background 0.041.
Where [12] appears, read: arabinose induction (level): High, raw OD600 reference: median of DMSO wells […], cell-free background 0.041.
[13] abbreviates: arabinose induction (level): Low, raw OD600 reference: median of DMSO wells 0.227, cell-free background 0.041.
[14] abbreviates: arabinose 100 nM, raw OD600 reference: median of DMSO wells 0.413, cell-free background 0.052.
The mark [15] stands for this setting: arabinose 10000000 nM, raw OD600 reference: median of DMSO wells […], cell-free background 0.052.

Structures can show the parent of a compound that is named as a salt. ± gives the standard deviation of the averaged measurements.

On to `CCN1CCC[C@H]1CNC(=O)c1c(OC)ccc(Br)c1OC` [Remoxipride Hydrochloride], for which the growth in assay [1] amounted to 0.256 ± 0.007; in the assay with E. coli TESEC Mtb Alr [2] (setting [5]), 0.304 ± 0.016; with E. coli TESEC Mtb Alr [2] (setting [6]) it was 0.259 ± 0.004; in the assay on E. coli TESEC Mtb Alr [2] (setting [7]) it was 0.192 ± 0.0085; with E. coli TESEC Mtb Alr [2] (setting [8]), 0.184 ± 0.0027; with E. coli TESEC Mtb Alr [2] (setting [9]), 0.136 ± 0.0041. Moreover, the growth in the assay with E. coli TESEC Mtb Asd (setting [10]) came out at 0.288 ± 0.032; with E. coli TESEC Mtb Asd (setting [11]), 0.445 ± 0.015; in the assay on E. coli TESEC Mtb DapB (setting [12]), 0.195 ± 0.0092; with E. coli TESEC Mtb DapB (setting [13]) it was 0.218 ± 0.039; in assay [3], 0.588 ± 0.039; in the assay with E. coli TESEC Mtb Alr [4] (setting [14]), 0.416 ± 0.017. Further, the growth with E. coli TESEC Mtb Alr [4] (setting [15]) is 0.338 ± 0.039.
Take `COC(=O)C1=C(C)NC(C)=C(C(=O)OCCN(C)Cc2ccccc2)C1c1cccc([N+](=O)[O-])c1` (configuration not stated) [Nicardipine hydrochloride]: the growth in assay [1] came out at 0.0481 ± 0.0012; in the assay on E. coli TESEC Mtb Alr [2] (setting [5]), 0.0453 ± 0.0013; with E. coli TESEC Mtb Alr [2] (setting [6]), 0.04637 ± 0.00021; with E. coli TESEC Mtb Alr [2] (setting [7]) it was 0.049 ± 0.0015; with E. coli TESEC Mtb Alr [2] (setting [8]), 0.045 ± 0.0027; in the assay on E. coli TESEC Mtb Alr [2] (setting [9]), 0.0566 ± 0.0042. Further, the growth was 0.054 ± 0.0024 in the assay with E. coli TESEC Mtb Asd (setting [10]); 0.0558 ± 0.0072 with E. coli TESEC Mtb Asd (setting [11]); 0.107 ± 0.079 in the assay with E. coli TESEC Mtb DapB (setting [12]); 0.0547 ± 0.0015 in the assay with E. coli TESEC Mtb DapB (setting [13]); 0.0588 ± 0.0012 in assay [3]; 0.3938 ± 0.0022 in the assay with E. coli TESEC Mtb Alr [4] (setting [14]). This molecule also returned a growth with E. coli TESEC Mtb Alr [4] (setting [15]) of 0.0545 ± 0.0036.
Consider `NC12CC3CC(CC(C3)C1)C2` [Adamantamine fumarate], for which the growth in assay [1] was determined as 0.253 ± 0.0038; in the assay with E. coli TESEC Mtb Alr [2] (setting [5]) it was 0.299 ± 0.0054; in the assay with E. coli TESEC Mtb Alr [2] (setting [6]), 0.271 ± 0.005; in the assay on E. coli TESEC Mtb Alr [2] (setting [7]) it was 0.248 ± 0.034; in the assay with E. coli TESEC Mtb Alr [2] (setting [8]), 0.209 ± 0.014; with E. coli TESEC Mtb Alr [2] (setting [9]) it was 0.145 ± 0.0061. In addition, the growth with E. coli TESEC Mtb Asd (setting [10]) turned out to be 0.353 ± 0.052; in the assay on E. coli TESEC Mtb Asd (setting [11]), 0.457 ± 0.0081; with E. coli TESEC Mtb DapB (setting [12]) it was 0.2 ± 0.0046; with E. coli TESEC Mtb DapB (setting [13]), 0.214 ± 0.0073; in assay [3] it was 0.469 ± 0.056; in the assay on E. coli TESEC Mtb Alr [4] (setting [14]), 0.407 ± 0.0076. Also, the growth with E. coli TESEC Mtb Alr [4] (setting [15]) is 0.368 ± 0.026.
On to `C[C@]12CC[C@@H]3c4ccc(O)cc4CC[C@H]3[C@@H]1C[C@@H](O)[C@@H]2O` [Estriol], for which the growth in assay [1] was 0.152 ± 0.0072; in the assay on E. coli TESEC Mtb Alr [2] (setting [5]) it was 0.218 ± 0.018; in the assay on E. coli TESEC Mtb Alr [2] (setting [6]), 0.277 ± 0.015; with E. coli TESEC Mtb Alr [2] (setting [7]), 0.148 ± 0.0042; with E. coli TESEC Mtb Alr [2] (setting [8]), 0.135 ± 0.0069; with E. coli TESEC Mtb Alr [2] (setting [9]), 0.143 ± 0.0047. The growth with E. coli TESEC Mtb Asd (setting [10]) was determined as 0.221 ± 0.043; in the assay with E. coli TESEC Mtb Asd (setting [11]), 0.264 ± 0.034; in the assay with E. coli TESEC Mtb DapB (setting [12]), 0.183 ± 0.008; with E. coli TESEC Mtb DapB (setting [13]) it was 0.203 ± 0.033; in assay [3], 0.474 ± 0.021; with E. coli TESEC Mtb Alr [4] (setting [14]), 0.432 ± 0.0087. The same molecule yielded a growth with E. coli TESEC Mtb Alr [4] (setting [15]) of 0.258 ± 0.013.
